MRP1 act: H69AR viability gain despite doxorubicin, primary screen, MRP-1 activator project, H69AR cells, CellTiter-Glo | viability rescue | viability increase, % at 10 µM | 140,000 compounds, 0.61% hits;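 active means viability gain under doxorubicin at or above a set limit, the compound median plus 3 SD, cut at about 4.7% in these data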;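 further: MRP-1 overexpressing cells given doxorubicin 25 µM after compound pretreatment; 18-22 h compound pretreatment then 72 h with doxorubicin before readout; 0% = doxorubicin-only wells and 100% = vehicle-treated cells without doxorubicin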
Smad3 FoxH1 inh: Smad3/FoxH1 peptide binding inhibitors, primary screen, biochemical, TR-FRET; TR-FRET Smad3/Dy647-FoxH1 peptide binding, europium anti-His; inhibition, % at 25 µM; 88,000 compounds, 0.29% hits; AID 630, 2007;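 active means compounds that reduce the energy-transfer binding signal between the protein and its labelled peptide by more than half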;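 further: 0% = Smad3 plus labelled peptide maximal FRET and 100% = peptide-only background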
Target sequence (P84022 whole entry, looked up): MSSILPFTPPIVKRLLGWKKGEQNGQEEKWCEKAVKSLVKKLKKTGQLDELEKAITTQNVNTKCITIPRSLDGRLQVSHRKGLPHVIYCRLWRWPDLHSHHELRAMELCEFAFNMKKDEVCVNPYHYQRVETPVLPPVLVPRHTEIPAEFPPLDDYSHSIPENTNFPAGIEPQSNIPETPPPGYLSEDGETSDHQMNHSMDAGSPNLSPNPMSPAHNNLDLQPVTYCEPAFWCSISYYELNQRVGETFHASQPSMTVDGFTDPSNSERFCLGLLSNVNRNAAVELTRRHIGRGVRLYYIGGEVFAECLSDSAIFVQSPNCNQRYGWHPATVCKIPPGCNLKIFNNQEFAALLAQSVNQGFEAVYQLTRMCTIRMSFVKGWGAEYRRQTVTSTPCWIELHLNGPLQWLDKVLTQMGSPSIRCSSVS
MRP resist rev: reversal of MRP1-mediated doxorubicin resistance, primary screen, H69AR cells, doxorubicin co-treatment. H69AR cells + 2 uM doxorubicin, CellTiter-Glo, 72 h. differential viability (reversal), % at 10 µM. 85,000 compounds, 0.04% hits. AID 602, 2007;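 active means viability drop by adding the cancer drug above about 55%, with treated viability meeting a 40% cutoff, limit read from the data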;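 further: viability without doxorubicin minus viability with 2 µM doxorubicin for each compound; larger differential means the compound sensitizes cells more to doxorubicin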
CD11b adhes enh: enhancers of CD11b/CD18 adhesion to fibrinogen, primary screen, K562 cells, luminescence; ATPlite luminescence; AID 1499, 2009; Integrin beta-2 (Homo sapiens) + Integrin alpha-M (Homo sapiens), P05107+P11215; activation, % at 10 µM; 93,000 compounds, 0.07% hits;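 active means 10 µM primary screen giving 50% or more activity, confirmed by 40% or more on retest at that dose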
Phagocytosis inh: inhibitors of macrophage phagocytosis, primary screen, imaging, J774A.1 cells, IgG beads. J774A.1 macrophage IgG-bead phagocytosis. inhibition, % at 5 µM. 110,000 compounds, 0.07% hits. AID 1029, 2008;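 active means inhibition above the mean of the plate negative controls plus 5 SD, cut at about 13% in these data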;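 further: phagocytic index as fraction of beads internalized from green versus red external bead signal; plate controls were DMSO negative control for no effect and cytochalasin-D positive control for full effect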
Mac1 fbg inh: inhibitors of CD11b/CD18 adhesion to fibrinogen, primary screen, K562 cells, luminescence; inhibition, % at 10 µM; ATPlite luminescence; Mn2+ added to activate the integrin; 93,000 compounds, 0.54% hits;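 active means primary inhibition of 50% or more at 10 µM, then 40% or more on retest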
* hit, by the source's call; . = not tested or not shown; [ ] = another dose, or the depositor's remark. Compounds with a hit are over-represented: about 1.2% of the library has one in this group of screens.

SMILES | MRP1 act | Smad3 FoxH1 inh | MRP resist rev | CD11b adhes enh | Phagocytosis inh | Mac1 fbg inh
NC[C@@H](O)CSCc1ccc(Cl)cc1 | . | 1 | . | . | . | .
O=C1C[C@H]2C(=O)[C@@H]1[C@@H](C(=O)O)[C@H]2C(=O)O | . | -8 | . | . | . | .
O=C(O)/C=C/C(=O)Nc1ncn[nH]1 | . | -12 | . | . | . | .
COc1ccc(NC(=O)CSc2ccccc2)cc1S(=O)(=O)N1CCCCC1 | 1 | . | . | . | . | .
CCCCOc1ccc(/C=C/C(=O)Nc2ccc([N+](=O)[O-])cc2C)cc1 | 5.8* | . | . | 64 | -1 | -16
N=C(N)c1ccc(/C=C/c2ccc(C(=N)N)cc2)cc1 | . | -2 | . | . | . | .
OC[C@@H](O)[C@@H](O)[C@@H](O)[C@@H](O)c1nc2ccc(Cl)cc2[nH]1 | . | -10 | . | . | . | .
CCn1c(SCc2nc(-c3ccc(Cl)cc3)no2)nnc1-c1ccco1 | 0 | 6 | -8 | -8 | . | 58*
CCc1cc2c3c(c1)C(C)CC(C)(C)N3C(=O)C2=O (stereo unspecified) | -3 | . | . | . | -4 | .
NC(N)=N/N=C(\c1ccccc1)c1ccc(O)cc1O | . | -3 | . | . | . | .
CC(C)(C)NC[C@@H](O)c1ccc(O)c(CO)n1 | . | 14 | . | . | . | .
O=S(=O)(O)c1cc(N=[N+]([O-])c2cc(S(=O)(=O)O)c3ccccc3c2)cc2ccccc12 | . | 39 | . | . | . | .
Cn1c(N)c(N=Nc2ccc(S(N)(=O)=O)cc2)c(=O)n(C)c1=O | . | 9 | . | . | . | .
CCCCn1c(NC(C)=O)c(C#N)c2nc3ccccc3nc21 | -4 | 4 | -4 | -8 | 2 | 2
COc1ccc2c(Cl)c(C(=O)NCCCn3ccnc3)sc2c1 | -3 | 1 | 79* | 0 | -5 | 5
Cc1ccc(-n2nc3c(c2NC(=O)c2c(-c4ccccc4Cl)noc2C)CSC3)cc1 | -3 | 1 | -15 | 72* | 0 | 1
CC(C)(C)NS(=O)(=O)c1ccc(NS(=O)(=O)c2ccc(F)cc2)cc1 | -3 | 6 | 0 | -2 | 2 | 9
O=C(Nc1nc(-c2cccs2)c(-c2cccs2)s1)C1(c2ccccc2)CC1 | 5.2* | . | . | 2 | -16 | -9
Cc1c(C(=O)OC(C)C)sc(N)c1C(=O)OC(C)C | 5.4* | . | . | . | -7 | .
Brc1ccc(-c2nc(N/N=C/c3cccnc3)c3ccccc3n2)cc1 | -1 | 6 | -4 | -7 | 0 | 101*
O=C(NNC(=O)c1cccnc1)Nc1cccc2ccccc12 | 5.7* | . | . | . | . | .
CCOC(=O)Cc1nnc2c(Nc3ccccc3F)nc3nonc3n12 | -1 | -6 | -19 | -11 | -2 | 99*
C[N+](C)(C)CC(=O)N/N=C/c1ccncc1 | . | 0 | . | . | . | .
O=C(C[n+]1cccc2ccccc21)c1ccccc1 | -2 | . | . | . | . | .
COc1ccc(NC(=O)c2oc3ccccc3c2NC(=O)C(C)(C)C)cc1 | 5.5* | . | . | -3 | -1 | -36
SMILES | MRP1 act | Smad3 FoxH1 inh | MRP resist rev | CD11b adhes enh | Phagocytosis inh | Mac1 fbg inh
CNC(=O)CSc1nnc(COc2ccc(Cl)cc2)n1CCOC | 9.8* | 5 | 0 | -2 | -2 | -9
Cc1cc(NC(=O)c2cc(C(C)C)on2)nn1Cc1ccc(Cl)cc1 | 6.7* | -14 | -8 | -1 | 0 | 45
CCc1cc(/C(Cc2csc(C)n2)=N/O)c(O)cc1O | -1 | -1 | -6 | -9 | -2 | 80*
Cc1ccc(OCCCCn2cnc3ccccc32)c(C)c1 | 2 | -11 | 14 | -9 | 0 | 86*
CCc1nnc(NC(=O)[C@@H](NC(=O)c2cccc(S(=O)(=O)N(CC)CC)c2)C(C)C)s1 | 5.2* | . | . | 2 | 0 | -8
C[C@@H]1C[C@H]2[C@@H]3C[C@H](F)C4=CC(=O)C=C[C@]4(C)[C@@]3(F)[C@@H](O)C[C@]2(C)[C@@]1(O)C(=O)COC(=O)C(C)(C)C | 4 | -8 | -11 | . | . | .
O=[N+]([O-])c1cccc(S(=O)(=O)Nc2nc3ccccc3nc2Nc2cccc(S(=O)(=O)N3CCCCC3)c2)c1 | -6 | . | . | 4 | -4 | 98*
Cc1nn(Cc2ccccc2)c(C)c1NC(=O)c1cc(-c2cccs2)on1 | 4.8* | 6 | 2 | 0 | -2 | -10
CSc1nsc(SCC(=O)Nc2c(C)n(C)n(-c3ccccc3)c2=O)n1 | 2 | -9 | -7 | -1 | -1 | -9
O=[N+]([O-])c1cc(Br)c(O)c(/C=N/Nc2nnnn2-c2cccc3ccccc23)c1 | -1 | . | . | -8 | 0 | 88*
CC(C)/C(=N\[N+](C)(C)C)c1ccccc1 | . | 3 | . | . | . | .
CCOC(=O)Nc1ccc(C)cc1C | -2 | 4 | 6 | 1 | -1 | 0
C=CCn1c(NC(=O)c2ccccc2)c(C#N)c2nc3ccccc3nc21 | . | 67* | 0 | . | . | .
Cc1ccc(S(=O)(=O)c2c(C)cc(C)nc2Cl)c(C)c1 | -2 | . | . | -3 | 0 | 4
COc1ccc(C2/C(=C(\O)c3ccc4c(c3)OCCO4)C(=O)C(=O)N2CCCN(C)C)c(OC)c1 (stereo unspecified) | . | 4 | 20 | -1 | -1 | 0
C[N+](C)(C)CC(=O)N/N=C/c1c(O)ccc2ccccc12 | . | 12 | . | . | . | .
Cc1ccc(-c2nc(N/N=C/c3ccccc3[N+](=O)[O-])c3ccccc3n2)cc1 | -2 | . | . | . | . | .
CC/C(=N\NC(=O)C(N)=O)c1ccccc1O | 5.1* | . | . | . | 0 | .
O=C(NC(=S)Nc1ccc(Oc2ccccc2)cc1)c1ccc(Cl)cc1 | -1 | . | . | -9 | 0 | 78*
CCOC(=O)c1c(NS(=O)(=O)c2ccc(Br)cc2)sc2c1CCC2 | -5 | 5 | -2 | . | . | .
Cc1ccc(CSc2nc3ccncc3[nH]2)cc1 | -1 | 5 | 14 | -10 | 0 | 101*
CCCOc1ccc(/C=C/C(=O)Nc2ccc([N+](=O)[O-])cc2)cc1 | -1 | . | . | -9 | -3 | 88
Cc1noc(C)c1COc1ccc(C(=O)OCC(=O)NC2CCCCC2C)cc1 (stereo unspecified) | -1 | 16 | 15 | -3 | 0 | 7
